In the supplement of paper PMC10338343:
± gives the standard deviation.

Legend:
[1] = tested on: MILI (PIWIL2) piRISC loaded with piRNA #1 (26 nt); assay: pre-steady-state target cleavage rate (min^-1); guide: piRNA #1 5'p-UGAGGUAGUAGGUUGUAUAGUAUCCA; higher = faster piRNA-guided slicing of the target; conditions: auxiliary factor: 500 nM mouse GTSF1
Outline: (§1)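 Using HEPES–potassium acetate buffer at 33 °C, 1 nM active affinity-purified piRISC with a single synthetic guide was mixed with 0.1 nM transcribed, DNA-blocked target RNA library for 0–8 or 0–960 min, with or without 500 nM GTSF1 partner protein. Uncleaved targets were sequenced and normalised to depth and to weakly complementary targets, and three trials were pooled with k3 capped at 0.0001 min^-1. A burst-and-steady-state fit gave the pre-steady-state cleavage rate.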

[2] = tested on: EfPiwi piRISC loaded with piRNA #1 (26 nt); assay: pre-steady-state target cleavage rate (min^-1); auxiliary factor: 500 nM Ephydatia muelleri Gtsf1; guide: piRNA #1 5'p-UGAGGUAGUAGGUUGUAUAGUAUCCA; MIWI and MILI are mouse PIWI proteins and EfPiwi is from a freshwater sponge; tags in brackets are library labels; higher = faster piRNA-guided slicing of the target
Outline: as §1

Row | Sequence | pre-steady-state target cleavage rate [1] | pre-steady-state target cleavage rate [2]
1 | GGAGACCUUACUAUACAUCCUACUACCUGA | 0.195 ± 0.033 | 0.00345 ± 0.0024
2 | GGAGACCUAACGUAUACAACCUACUACCUCA | 0.0292 ± 0.012 | 0.0505 ± 0.021
3 | GGAGAGGAUACUAUACAACCUAUACCUCA | 0.00606 ± 0.0021 | 0.00469 ± 0.0024
4 | GGAGUCGAUACUAUACAACCUAGUACCUCA | 0.0166 ± 0.0031 | 0.00334 ± 0.0014
5 | GGAGACCUAUCAAUACAACCUACUACCUCA | 0.0355 ± 0.0083 | 0.00612 ± 0.0034
6 | GGAGACCUUACGAUACAACCUACUACCUCA | 0.152 ± 0.017 | 0.0548 ± 0.021
7 | GGAGUGAGAUACUAUACAACCUACUACCUCA | 0.189 ± 0.012 | 0.0362 ± 0.015
8 | GGAGACGAUACUAUACAACCUACUACCAUCA | 0.134 ± 0.013 | 0.00489 ± 0.002
9 | GGAGACCAAACUAAACAACCUACUACCUCA | 0.104 ± 0.027 | 0.00793 ± 0.0036
10 | GGAGAGGAUACUAUACAACCUACACCUCA | 0.00718 ± 0.0031 | 0.00361 ± 0.002
11 | GGAGACCUAUGAAUACAACCUACAUACCUCA | 0.00848 ± 0.0021 | < 0.0001
12 | GGAGACCUAACUAUACAACCUACUACCUUCA | 0.14 ± 0.028 | 0.0285 ± 0.011
13 | GGAGACCAUACUAUACAACCUACUAUCCUCA | 0.219 ± 0.019 | 0.00375 ± 0.0028
14 | GGAGACCUUACUAUACAACCUAGUACCUCA | 0.0616 ± 0.011 | 0.00384 ± 0.0019
15 | GGAGACCAUACUUUACAACCUACUACCUCA | 0.168 ± 0.014 | 0.017 ± 0.0071
16 | GGAGAGGAUACUAUACAACCUACUAACUCA | 0.0462 ± 0.014 | 0.00561 ± 0.0029
17 | GGAGAGCAUACUUUACAACCUACUACCUCA | 0.138 ± 0.01 | 0.0083 ± 0.0045
18 | GGAGUGGAUACUAAACAAGCUACUACCUCA | 0.211 ± 0.013 | 0.00401 ± 0.0019
19 | GGAGACCAUACUAUACAACCUACUACUCA | 0.204 ± 0.026 | 0.00387 ± 0.0024
20 | GGAGAGGAUACUAAACAACCUACAACCUCA | 0.119 ± 0.014 | 0.00196 ± 0.0019

Row | Sequence | pre-steady-state target cleavage rate [1] | pre-steady-state target cleavage rate [2]
21 | GGAGACCAUACUUACAACCUACUACCUCA | 0.0658 ± 0.012 | 0.00861 ± 0.0046
22 | GGAGACCUUACUAUACAUCCUAGUACCUCA | 0.0856 ± 0.018 | 0.00256 ± 0.0016
23 | GGAGACCUAACUAUACAUCCUACUACCUCA | 0.239 ± 0.028 | 0.00745 ± 0.0028
24 | GGAGACCUAUCUAAACAACCUACUACCUCA | 0.0794 ± 0.014 | 0.00381 ± 0.0037
25 | GGAGAGGAUACUAUACAUCGUACUACCUCA | 0.0374 ± 0.0069 | 0.00364 ± 0.0019
26 | GGAGACCAAAGUAUACAACCUACUACCUCA | 0.0438 ± 0.0093 | 0.0166 ± 0.0082
27 | GGAGACCAUACUGUACAACCUACUACCUCA | 0.079 ± 0.012 | 0.0144 ± 0.0056
28 | GGAGACCAUACUAUAACAACCUACUACCUCA | 0.133 ± 0.012 | 0.00662 ± 0.0038
29 | GGAGAGGAUACUAUACAACCUACUAACCUCA | 0.159 ± 0.016 | 0.00574 ± 0.0027
30 | GGAGACCAUACUAUACAUCCUACUACCUGA | 0.23 ± 0.034 | 0.00312 ± 0.0018
31 | GGAGUGGAAACUAUACAACCUUCUACCUCA | 0.00517 ± 0.0028 | 0.00484 ± 0.0029
32 | GGAGACGAUACUAUACAACCUCCUACCUCA | 0.041 ± 0.0079 | 0.00579 ± 0.0016
33 | GGAGUGGAUAGUAUACAACCUUCUACCUCA | 0.0115 ± 0.0038 | 0.00338 ± 0.0021
34 | GGAGUGGAUACAUAACAACCUACUACCUCA | 0.113 ± 0.0099 | 0.00683 ± 0.0044
35 | GGAGACGAUACUAAACAACCUACUACCUGA | 0.124 ± 0.02 | 0.00288 ± 0.0022
36 | GGAGACCAUACUAGACAACCUACUACCUCA | 0.151 ± 0.014 | 0.0249 ± 0.01
37 | GGAGACCUAUGUAUACAACCUAGUACCUCA | 0.00921 ± 0.0021 | 0.00291 ± 0.0029
38 | GGAGACCUUACUAUACAACCUACUAUCUCA | 0.0879 ± 0.0097 | 0.00831 ± 0.0039
39 | GGAGAGGGUACUAUACAACCUACUACCUCA | 0.145 ± 0.013 | 0.0162 ± 0.0072
40 | GGAGACCAUACUAUCACAACCUACUACCUCA | 0.136 ± 0.019 | 0.0399 ± 0.014

Row | Sequence | pre-steady-state target cleavage rate [1] | pre-steady-state target cleavage rate [2]
41 | GGAGUGGAUACAAUACAACCUACUACCUCA | 0.174 ± 0.0095 | 0.0165 ± 0.0068
42 | GGAGACGAUACAAUACAACCUACUACCACA | 0.204 ± 0.019 | 0.00392 ± 0.0029
43 | GGAGUGGAUACUGAUACAACCUACUACCUCA | 0.144 ± 0.01 | 0.0129 ± 0.0062
44 | GGAGACCAUACUAUAUCAACCUACUACCUCA | 0.0898 ± 0.011 | 0.0136 ± 0.0068
45 | GGAGAGGAUACAAUACAACGUACUACCUCA | 0.0139 ± 0.003 | 0.00326 ± 0.002
46 | GGAGAGGUAUACUAUACAACCUACUACCUCA | 0.111 ± 0.0086 | 0.0588 ± 0.023
47 | GGAGACGAUACUAUACUAGCUACUACCUCA | 0.198 ± 0.011 | 0.00469 ± 0.0025
48 | GGAGUGCAUACAAUACAACCUACUACCUCA | 0.186 ± 0.013 | 0.0102 ± 0.0044
49 | GGAGUGGAUAGUUUACAACCUACUACCUCA | 0.11 ± 0.0082 | 0.00446 ± 0.0033
50 | GGAGACCAUACUAUACAACCUACUGCCUCA | 0.139 ± 0.015 | 0.00606 ± 0.0025
51 | GGAGACGAUACUAUACAACCAUACUACCUCA | 0.00651 ± 0.0034 | 0.00938 ± 0.0047
52 | GGAGUGGAAACUAUACAACCUACUACCUCA | 0.225 ± 0.02 | 0.0504 ± 0.018
53 | GGAGUGGAUACUAUACAACCUAAUACCUCA | 0.0398 ± 0.0071 | 0.00389 ± 0.0016
54 | GGAGACCUUACUAUACAACCUACUGCCUCA | 0.0872 ± 0.011 | 0.00661 ± 0.0029
55 | GGAGAGGAUACUAUACAACCGUACUACCUCA | 0.00509 ± 0.0031 | 0.00659 ± 0.0028
56 | GGAGACCUAACUAUACAACCUACUGCCUCA | 0.102 ± 0.024 | 0.0364 ± 0.015
57 | GGAGACCUAACUAUACAACGUACUACGUCA | 0.00454 ± 0.0043 | 0.00291 ± 0.0026
58 | GGAGUGGAAACAAUACAACCUACUACCUCA | 0.184 ± 0.018 | 0.00713 ± 0.0044
59 | GGAGAGGAUACUAUACCACCUACUACCUCA | 0.212 ± 0.019 | 0.00648 ± 0.003
60 | GGAGACGAUACUUUACAACCUAGUACCUCA | 0.0601 ± 0.017 | 0.00252 ± 0.0017
